This is a sample that favours compounds with a hit; in the whole collection about 18% have one here.
DT40 TDP1 no CPT = qHTS for Inhibitors of human tyrosyl-DNA phosphodiesterase 1 (TDP1): qHTS in cells in absence of CPT; AID 686978, 2013; DT40 Tdp1-/- hTDP1 cells, no CPT, ATP luminescence, 48 h; Potency, µM (series often up to 46.2 µM), inactives show top-dose activity change, negative = growth inhibition, actives largely listed as inhibitors; actives 15% (n = 420,000); also: potency is read from the fitted curve at half-maximal effect; nearly all actives have a fitted effect of over 55% in size
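Readout: luminescence from CellTiter-Glo after 30 min in the dark at RT. Cells: DT40 Tdp1-/- with stable hTDP1, 400/well. Exposure: compounds alone, ≥48 hr, 37 °C.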
RORg inh = inhibitors of mouse ROR gamma transcriptional activity; P51450; Drosophila S2 Gal4-RORgamma UAS-luciferase reporter, 20 h; Potency, µM (titrated, usually from 53.6 µM), inactives show at the highest dose activity change, negative = inhibition, most hits filed as inhibitors; actives 5.4% (n = 310,000); AID 2551; also: potency is read from the fitted curve at half-maximal effect; nearly all actives have a fitted effect of over 60% in size
Target sequence (P51450 whole entry, looked up, the tested form may be a part): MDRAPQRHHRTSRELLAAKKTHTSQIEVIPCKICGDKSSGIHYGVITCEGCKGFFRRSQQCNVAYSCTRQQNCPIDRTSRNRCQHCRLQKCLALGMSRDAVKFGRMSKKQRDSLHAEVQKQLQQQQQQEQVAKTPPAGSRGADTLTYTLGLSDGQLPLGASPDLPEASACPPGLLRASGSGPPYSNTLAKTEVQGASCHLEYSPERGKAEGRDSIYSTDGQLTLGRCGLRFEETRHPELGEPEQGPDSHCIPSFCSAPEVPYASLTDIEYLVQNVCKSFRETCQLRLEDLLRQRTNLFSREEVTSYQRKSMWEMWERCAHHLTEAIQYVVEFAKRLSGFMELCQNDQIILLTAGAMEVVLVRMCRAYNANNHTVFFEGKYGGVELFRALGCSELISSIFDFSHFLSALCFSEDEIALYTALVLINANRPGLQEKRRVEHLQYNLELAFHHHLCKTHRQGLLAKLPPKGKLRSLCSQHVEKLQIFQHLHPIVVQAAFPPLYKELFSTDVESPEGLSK
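Schneider cells (Drosophila), stable Gal4 DBD–ROR gamma + UAS-luc; 1 hr cmpd preincubation; Cu2+ induction 700 uM final; 20 hr ambient; luminescence.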
IL1B secr inh = inflammasome signaling inhibition, IL-1 beta readout; THP-1 LPS/ATP IL-1B secretion, AlphaLISA, 16 h; stronger effect = lower value; activity change, % at 57.5 µM; actives 4.7% (n = 360,000); in the data active = activity change below about -50%; inconclusive = mostly about -30% to -49%
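Secreted IL-1B measured by AlphaLISA bead assay after 16 h compound exposure of THP-1 cells; compounds (final up to 57.5 uM) added 1 h before LPS (250 ng/mL) and ATP (1.25 mM) stimulation; lower signal means less secretion.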
VP16 counter = counter-screen for ROR gamma inhibitors: Gal4-VP16 reporter | Potency, µM (doses to about 53.6 µM), for inactives: at the top dose activity, negative = inhibition, hits mostly inhibitors | Drosophila S2 Gal4-VP16 UAS-luciferase, luminescence, 20 h | actives 3.5% (n = 310,000);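 also: Gal4-VP16 expression switched on by copper sulfate through the metallothionein promoter; potency is read from the fitted curve at half-maximal effect; nearly all actives have a fitted effect of over 50% in size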
DT40 TDP1 CPT = DT40-hTDP1 cell growth loss with CPT; Potency, µM (top dose mostly 46.2 µM), for inactives: top-dose activity change, negative = growth inhibition, usual class: inhibitors; actives 12% (n = 420,000); chicken DT40 Tdp1-/-;hTDP1 cells + 20 nM CPT, ATP luminescence, 48 h; AID 686979; also: potency is read from the fitted curve at half-maximal effect; nearly all actives have a fitted effect of over 55% in size
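Chicken DT40 Tdp1-/- cells complemented with human TDP1, 400 cells/well, exposed to compounds plus 20 nM camptothecin for at least 48 h at 37 C; viability read as ATP content by CellTiter-Glo luminescence.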
LDHA inh = blocks human lactate dehydrogenase A; actives 0.15% (n = 480,000); AID 1347041; activity change, % (values are at about 110 or 230 µM); purified LDHA, NADH/diaphorase-resazurin fluorescence; stronger effect = lower value; P00338; in the data active = activity change below about -30%; inconclusive = mostly about -25% to -30%;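 also: plate controls were DMSO wells for no effect and wells without enzyme for full effect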
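Remaining NADH was detected by diaphorase (0.133 mg/mL) converting 37 µM resazurin to fluorescent resorufin, read at 0 and 20 minutes. The preceding 5-minute room-temperature reaction used 2 nM LDHA, 0.2 mM sodium pyruvate and 0.06 mM NADH at pH 7.4.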
Starred values were filed as active, the others as inactive; ? = inconclusive; · = not tested or not shown; ! = not confirmed by another sample; [ ] = remark or other dose. Unless noted, calls follow the shape of the dose curve; as a rule, active = well fitted curve in the direction sought with a large enough effect; inconclusive = small, poorly fitted or top-dose-only effect, or another doubt; inactive = no such curve, though single readings can be large; an effect the other way counts as inactive or inconclusive. Unless noted, % is scaled to controls: 0 for no effect and ±100 for the full control effect.

SMILES | DT40 TDP1 no CPT | RORg inh | IL1B secr inh | VP16 counter | DT40 TDP1 CPT | LDHA inh
COc1ccc(CC2(CO)CCN(Cc3ccc(OC(F)(F)F)cc3)CC2)cc1 | 18.4µM* | 2.1% | · | -4.7% | ? | 0.8
COc1ccc(-c2c(C)nc(N)nc2-c2ccc(OC)cc2O)cc1 | -24.7% | -17.4% | 11.1 | -5.2% | 0.6% | 2.2
COc1ccc(C(=O)Nc2ccccc2C(=O)Nc2ccncc2)cc1 | 16.4µM* | -13.3% | -17.7 | -13.2% | ? | -6.6
Cc1ccccc1NC(=O)c1cccc2nc3ccccc3nc12 | 23.1µM* | 0.9% | -17.9 | -5.1% | ? | -7.1
CCCCC1=NN(C(=O)c2cccnc2)C(O)(C(F)(F)F)C1 (stereo not drawn) | 1.03µM* | 10µM* | 23.3 | ? | 1.46µM* | -4.3
CN(CC(=O)Nc1cccc(F)c1)C(=O)c1ccc2c(c1)CC(c1ccccc1)OC2=O (stereo not drawn) | 5.17µM* | · | -13.0 | · | 8.2µM* | -5.1
Cn1c(=O)c2c(-c3cccc(Br)c3)n(C(C)(C)CO)cc2n(C)c1=O | ? | · | · | · | ? | -1.4
COC(=O)CC1Oc2ccccc2N(Cc2ccc(C)cc2)C1=O (stereo not drawn) | 25.9µM* | -4.2% | 30.3 | -21.2% | 16.4µM* | 2.1
COCC(=O)N1N=C(c2ccc3c(c2)OCO3)CC1c1ccc2nccnc2c1 (stereo not drawn) | · | · | · | · | · | 1.2
COc1ccc(OC)c(NC(=S)NN2CCOCC2)c1 | -9.0% | 28.2µM* | 5.6 | -8.3%[0.365 µM] | -19.4% | -1.5
Cc1ccc(N=C2NC(=O)/C(=C/c3cccn3C)S2)c(C)c1 | 6.51µM* | 10µM* | -20.9 | -19.4% | ? | -4.4
O=C(CN1CCN(c2cnn(-c3ccccc3)c(=O)c2Cl)CC1)Nc1ccc2c(c1)CCC2 | · | · | · | · | · | 4.4
CN1CCC(Oc2ccc(Sc3ccccc3)cc2)CC1 | 23.1µM* | -0.7% | -54.5* | -12.5% | ? | 0.3
C[C@@H]1CN([C@H](C)CO)S(=O)(=O)c2ccc(Br)cc2O[C@H]1CN(C)C(=O)C1CCCCC1 | 13µM* | · | 11.2 | · | 25.9µM* | 2.7
COc1ccc(NS(=O)(=O)c2ccc(-c3cnc(C4CC4)o3)cc2)cc1 | · | · | · | · | · | -4.3
Cc1ccc(NC(=O)C(=O)NCc2ccc(/C=C(/C#N)C(=O)NCc3cccnc3)o2)cc1C | 16.4µM* | -12.5% | 0.0 | ? | ? | -4.6
O=C(CCC(=O)Nc1cccc(Cl)c1)N/N=C/c1cc([N+](=O)[O-])ccc1O | ? | 11.2µM* | 154.5 | ? | ? | 4.0
N#CC(c1ccncc1)(c1ncc(C(F)(F)F)cc1Cl)N1CCOCC1 (stereo not drawn) | ? | 9.1% | -76.8* | -8.7% | -4.4% | -4.9
COc1cc(-c2noc(-c3ccc(NCc4cccnc4)c([N+](=O)[O-])c3)n2)cc(OC)c1OC | 6.51µM* | · | · | · | 7.31µM* | -2.5
CCOc1cc(/C=C2/C(=O)ON=C2C)ccc1OCc1ccccc1 | ? | ? | -20.2 | ? | -3.8% | -6.0
COc1ccc(S(=O)(=O)N2CCN(c3ccc(C)cc3C)CC2)cc1OC | ? | ? | 10.5 | ? | 20.6µM* | -9.4
CCN(CC)S(=O)(=O)c1ccc(C(=O)Nc2ccc(C)cc2Br)cc1 | · | · | · | · | · | -0.2
CCCC(C)C(=O)Nc1nc(C)c(-c2csc(Nc3cc(Cl)ccc3C)n2)s1 (stereo not drawn) | ? | 37.7% | 44.0 | ? | ? | -1.7
Cc1ccccc1N=Nc1c(O)[nH]c2ccccc12 | ? | · | 5.5 | · | ? | 10.0
O=C1CCN(Cc2ccc(Br)cc2)CCN1[C@H](CO)c1ccccc1 | 14.1µM*! | 33.5% | -9.2 | -3.0% | ? | 2.6
SMILES | DT40 TDP1 no CPT | RORg inh | IL1B secr inh | VP16 counter | DT40 TDP1 CPT | LDHA inh
CCOc1cc(C(c2c(C)[nH][nH]c2=O)c2c(C)[nH][nH]c2=O)ccc1O | -7.8% | -25.0% | -62.7* | -8.0% | -18.7% | 17.5
COc1ccc(/C=N/NC(=O)c2nc(Cl)c(Cl)c(N)c2Cl)cc1COc1ccc(F)cc1F | ? | ? | 60.9 | -26.1% | ? | -2.6
Clc1ccccc1CN(Cc1ccccc1)C(c1cccs1)c1nnnn1C1CCCC1 (stereo not drawn) | 20.6µM* | 16.9% | ? | ? | ? | -4.4
CCN(CC)C(=S)NC(=O)Cc1ccccc1 | -6.3% | 6.31µM* | 11.1 | ? | 4.2% | -3.5
COc1ccc(NC(=O)/C=C/c2ccc(OC(F)F)cc2)cn1 | ? | -8.5% | -53.9* | -6.8% | -24.6% | 5.7
Cn1cc(/C=C(\C#N)C(=O)Nc2ncc(Cc3cccc(Cl)c3)s2)c2ccccc21 | · | 3.16µM* | · | 1.41µM* | · | ·
O=C(O)c1ccc(N=Nc2c(O)[nH]c3ccccc23)cc1 | ? | ? | 13.4 | 35.5µM* | ? | -6.4
O=C(c1cccc(F)c1)N(Cc1cccc2[nH]ccc12)C1CC1 | · | · | · | · | · | 7.0
Cc1ccc(-c2nn(CCC(=O)Nc3ccc(Cl)cc3)c(=O)c3ccccc23)cc1 | · | · | · | · | · | -1.3
COc1ccc(-c2nn(-c3ccccc3)cc2/C=N/NC(=O)c2ccc(Br)o2)cc1 | 20.6µM* | 1.26µM* | -11.8 | 3.98µM* | 20.6µM* | 0.3
CCOc1ccc(NC(=O)C(C)Oc2ccccc2C(=O)Nc2cccc(Cl)c2Cl)cc1 (stereo not drawn) | 18.4µM* | -0.9% | 55.3 | -13.8% | ? | 0.1
CC(=O)C1(C)CCC2C3C=C(C)C4=CC(=O)CCC4(C)C3CCC21C (stereo not drawn) | 23.1µM* | · | -73.2* | · | 18.4µM* | -3.8
C/C(=N/Nc1c(F)c(F)nc(F)c1F)c1ccc(Cl)c([N+](=O)[O-])c1 | · | · | · | · | · | 1.1
COc1ccc(NC(=S)NN2CCOCC2)cc1OC | 1.5% | -26.6% | 0.4 | 1.0% | -4.4% | 0.7
CCn1c(=N)n(CC(=O)c2ccc(Cl)c(Cl)c2)c2ccccc21 | 20.6µM* | -44.8% | -72.9* | 4.0% | 25.9µM* | -4.0
COCCn1c(C)cc(C2=NNC(=Nc3ccc(Cl)cc3Cl)SC2)c1C | ? | -1.1% | -5.4 | -4.1% | ? | 1.8
COc1c(C)cccc1C(=O)Nc1ccc(Cl)c(-c2nc3cc(C)ccc3o2)c1 | 9.2µM* | · | · | · | 14.6µM* | 0.4
CN(C1=C(NC(=O)c2ccccc2)C(=O)c2ccccc2C1=O)C1CCS(=O)(=O)C1 (stereo not drawn) | 2.59µM* | 14.1µM* | ? | 7.08µM* | 2.59µM* | 13.8

Bioassay records as filed in PubChem BioAssay.
